From PubChem BioAssay
LGR2 inh: blocks bursicon-induced cAMP signaling via Drosophila LGR2 | inhibition, % at 9.99 µM | hit rate 0.35% among 380,000 | HEK293 LGR2, CRE-luciferase, bursicon-stimulated, 4 h;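 active means drop in luminescence signal, shown as inhibition above about 50% in the replicate tests, limit read from the data, passing the limit was not always enough; inconclusive means probably only some replicates passing the limit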;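 further: agonist challenge used bursicon conditioned medium at about half maximal strength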
Shn3 3UTR inh: inhibitors of Schnurri-3 3'UTR reporter in osteoblasts; AID 588674; Clone20 osteoblast Shn3 3'UTR firefly luciferase, 24 h; hit rate 0.52% among 360,000; inhibition, % at 12.5 µM;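 active means mean inhibition of at least 75% with every replicate also reaching 75%; inconclusive means mean inhibition at least 75% but some replicate below; inactive means mean inhibition below 75%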;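 further: 0% = median of neutral control wells and 100% = pilot-screen positive control compound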
EWS-Fli block: blocks EWS/Fli oncoprotein-driven transcription | A673 NR0B1-luciferase reporter, viability-normalised | hit rate 0.67% among 350,000 | AID 651661 | inhibition, % at 12.6 µM;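 active means mean inhibition of at least 50% after viability correction, with every replicate also passing that limit; inconclusive means mean reaches 50% but only one of two replicates passes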;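 further: firefly luciferase signal divided by Alamar Blue viability fluorescence both relative to DMSO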
KKLEB cytotox: counter-screen for CF NF-kB inhibitors: cytotoxicity; activity change (cytotoxicity), % at 5 µM; hit rate 0.36% among 360,000; AID 602141; KKLEB CF airway cells viability, ATPlite luminescence, overnight; active compounds read low; cells stimulated with P. aeruginosa culture filtrate;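 active means corrected activity change at or below -50% at 5 µM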
PAX8 reporter: inhibitors of PAX8 transcriptional activity in RMG-I cells. RMG-I TPO-luciferase reporter, SteadyGlo, 24 h. inhibition, % at 12.6 µM. hit rate 1.2% among 360,000;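 active means mean replicate inhibition at least 60% with every replicate also reaching 60%; inconclusive means only one of the two criteria is met; inactive means mean below 60% and not all replicates reaching 60%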;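 further: luciferase light reporting Pax8 driven TPO promoter activity; plate controls were median of neutral control wells for no effect and mitoxantrone controls for full effect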
CF NFkB inh: blocks PAF-induced NF-kB reporter in cystic fibrosis cells; KKLEB NF-kB-GFP reporter, GFP fluorescence overnight; inhibition, % at 5 µM; hit rate 0.86% among 360,000; AID 588850;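 active means at least 50% inhibition at 5 µM, scaled per plate between neutral and stimulator controls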;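 further: PAF is a Pseudomonas aeruginosa culture filtrate used as stimulus; plate controls were PAF-stimulated DMSO wells for no effect and unstimulated DMSO wells for full effect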
* hit, by the source's call; ? = inconclusive; . = not tested or not shown; ! = not confirmed by another sample. In the library only some 2% were active in any assay of this set; here they are far more common.

SMILES	LGR2 inh	Shn3 3UTR inh	EWS-Fli block	KKLEB cytotox	PAX8 reporter	CF NFkB inh
COc1ccc(S(=O)(=O)N2CCCCN3[C@H](CO)[C@H](c4ccc(C5=CCCC5)cc4)[C@H]3C2)cc1	10	.	9	.	5	.
O=C(C[C@@H]1CC[C@@H](NS(=O)(=O)c2ccccc2)[C@@H](CO)O1)NCc1ccc(Cl)c(Cl)c1	-5	.	0	.	9	.
COc1cccc2sc(N(CCCN(C)C)C(=O)c3ccc(S(=O)(=O)N4CCc5ccccc5C4)cc3)nc12	6	15	.	-16	19	26
O=C(c1ccco1)N1CCN(C(=O)N2c3ccccc3Sc3ccccc32)CC1	10	28	54*	-17	.	47
Cc1ccc2c(c1)c1c3n2CCN(CC(N)=O)C3CCC1 (stereo unspecified)	-40	-7	5	0	97*	22
Cc1ccc(-n2nnnc2SCC(=O)Nc2ccc3c(c2)OCCO3)cc1C	.	-6	.	4	.	-2
C/C(=N\OCC(=O)NCC(F)(F)F)c1cc2ccccc2o1	-35	-65	-71	1	84*	-2
O=C(C[C@H]1CC[C@H](NC(=O)c2cnccn2)[C@@H](CO)O1)NCc1ccccc1F	0	.	6	.	6	.
CC(CCc1ccccc1)NC(=O)c1ccc(C(=O)NC(C)CCc2ccccc2)cc1 (stereo unspecified)	.	53	.	1	81*	37
COc1ccc(NC(=O)N(C)C[C@H]2OCCCC[C@@H](C)Oc3ccc(NC(=O)CCCN(C)C)cc3C(=O)N([C@H](C)CO)C[C@H]2C)cc1	4	.	-3	.	-1	.
C[C@@H]1CN([C@H](C)CO)C(=O)c2cc(NS(=O)(=O)c3ccc(Cl)cc3)ccc2O[C@@H](C)CCCCO[C@@H]1CN(C)Cc1ccc(Cl)c(Cl)c1	21	.	15	.	98*	.
C[C@@H]1CCCCO[C@H](CN(C)C(=O)C2CCCCC2)[C@@H](C)CN([C@H](C)CO)C(=O)c2cc(NS(C)(=O)=O)ccc2O1	-9	.	-2	.	-17	.
CC(=O)OCCNc1cc(SCc2ccco2)c2nonc2c1[N+](=O)[O-]	.	-22	.	13	.	28
CC(=O)OCC(=O)C1CCC2C3CCC4=CC(=O)C=CC4(C)C3CCC12C (stereo unspecified)	.	4	18	13	13	8
COC(=O)c1ccc2c(c1)C(C)(C)C(/C=C/c1ccc(O)cc1)=[N+]2C	?	99*	.	-56*	.	97*
C[C@H](CO)N1C[C@H](C)[C@@H](CN(C)S(=O)(=O)c2cn(C)cn2)Oc2ccc(NC(=O)Nc3ccccc3)cc2CC1=O	-6	.	-10	.	-5	.
CCCC#Cc1ccc2c(c1)O[C@@H](CN(C)Cc1cccnc1)[C@@H](C)CN([C@@H](C)CO)S2(=O)=O	-18	.	11	.	-25	.
O=C(C1CC1)N1C[C@@H]2N[C@H](C1)C2c1ccc(-c2cccc(F)c2)cc1 (stereo partly specified)	61*!	.	6	.	83*!	.
COc1ccc(-n2nnnc2-c2cnc(N3CCCC3)nc2C(F)(F)F)cc1	.	87*	.	-10	.	4
O=C(/C=C/c1ccncc1)c1ccc(NC(=O)c2ccccc2F)cc1	.	89*	.	-6	.	72*
CCOC1=C2[C@H](c3ccccc3)N(S(=O)(=O)c3ccc(C)cc3)C(C(C)(C)C)[C@H]2C(C#N)(C#N)C(C#N)(C#N)C1 (stereo partly specified)	13	87*	10	-28	55	67*
O=C(NCCc1ccccc1)c1ccccc1Cl	58*	7	47	-3	3	4
CO[C@@H]1CN(C)C(=O)c2cc(NS(C)(=O)=O)ccc2OC[C@@H](C)N(CCC(F)(F)F)C[C@@H]1C	-2	.	-10	.	.	.
C[C@H](O)C#Cc1ccc([C@@H]2[C@@H](CO)N3CCCCN(S(=O)(=O)c4ccccc4)C[C@H]23)cc1	-1	.	7	.	76*	.
CC(C)NC(=O)N1CC2(C1)[C@H](c1ccccc1)[C@H](CO)N2CCC(F)(F)F	-2	.	12	.	-12	.
SMILES	LGR2 inh	Shn3 3UTR inh	EWS-Fli block	KKLEB cytotox	PAX8 reporter	CF NFkB inh
COc1cc2c(cc1OC)C(=O)N1[C@H]3c4cc(C)ccc4OC[C@@H]3[C@H](c3ccccc3)[C@]1(C)C(=O)N2	12	3	58*	-35	-5	22
C[C@H]1CCCCO[C@H](CN(C)Cc2ccc(C(F)(F)F)cc2)[C@@H](C)CN([C@@H](C)CO)C(=O)c2cc(NC(=O)Cc3ccccc3)ccc2O1	13	.	14	.	76*	.
O=C(Nc1ccc([N+](=O)[O-])cn1)c1cc(-c2cccc(Br)c2)nc2ccccc12	14	-28	3	-9	115*	-13
C[C@H](CO)N1C[C@H](C)[C@H](CN(C)Cc2ccc(-c3ccccc3)cc2)Oc2c(NS(=O)(=O)c3ccc(F)cc3)cccc2C1=O	16	.	23	.	65*	.
COc1cccc(C(=O)NN2c3ccccc3CCc3ccccc32)c1	16	34	9	-38	67*	29
C[C@H](NC(=O)[C@H]1[C@H](CO)[C@H]2Cn3c(cccc3=O)[C@H]2N1Cc1cccnc1)c1ccccc1	6	.	5	.	.	.
CCN(CC)C1Oc2cc3c(cc2C(c2cc(OC)c(O)c(OC)c2)C1C)OCO3 (stereo unspecified)	-4	-37	3	-7	2	21
Cc1ccc(S(=O)(=O)CC2CSc3nc4ccccc4n32)cc1 (stereo unspecified)	15	90*	2	14	.	-2
CC(=O)NC(c1ccc(N(C)C)cc1)c1cc(Cl)c2cccnc2c1O (stereo unspecified)	15	68	24	-8	85*	36
C[C@H]1CCCCO[C@@H](CN(C)S(=O)(=O)c2ccc(Cl)cc2)[C@@H](C)CN([C@@H](C)CO)C(=O)c2cc(N(C)C)ccc2O1	25	.	3	.	70*	.
OC1(c2cccc(C(F)(F)F)c2)CCN(c2ncnc3c2[nH]c2ccc(F)cc23)CC1	.	89*	.	-15	.	-9
O=C(C[C@H]1C[C@@H]2c3cc(NS(=O)(=O)c4ccc(F)cc4)ccc3O[C@@H]2[C@@H](CO)O1)NCc1ccccc1F	7	.	6	.	10	.
Cc1ccc(NC(=O)c2cccc(NC(=O)/C=C/c3ccco3)c2)cc1C	1	-62	-85	-6	-45	6
CCS(=O)(=O)N[C@@H]1C=C[C@@H](CC(=O)NCC2CCCCC2)O[C@@H]1CO	-12	.	-3	.	0	.
CC(C)CC#Cc1cnc2c(c1)C(=O)N([C@@H](C)CO)C[C@@H](C)[C@H](CN(C)C(=O)CN1CCOCC1)O2	-29	.	-18	.	.	.
Cc1ccc(S(=O)(=O)N[C@H]2C=C[C@H](CC(=O)N3CCC(Cc4ccccc4)CC3)O[C@@H]2CO)cc1	-11	.	-1	.	37	.
C[C@H](CO)N1C[C@H](C)[C@H](CN(C)Cc2ccc3c(c2)OCO3)OCCCC[C@H](C)Oc2ccc(NC(=O)Cc3ccccc3)cc2C1=O	-13	.	2	.	2	.
